# Measured values from the supplement of paper PMC8728848.
# This is one part of a sample in which the strongest signals are shown more often than they occur.
# B1: PLU (Photorhabdus luminiscence) (protein)
# chain: HHHHHHENLYFQSSIVFASIDPRSNPLQTSSQNYVDIPGLKLDVSKYSNSPCLTALITLNIPTPYASGNNFPGGNFAIVTDQGEQLAYGGFTYSSKIPENSGRMPFTLVARYSLASNVSTIKAQWSNIRGSTVHIDSYASISAVIQCNQLV
# How the values were obtained:
# Experiment in all cases: glycan array binding signal (z-score within array); higher = stronger binding
# Settings in all cases: glycan notation: IUPAC condensed, linker removed
# [1] = biological target: Fuc(a1-2)Gal(b1-3)GalNAc(b1-3)Gal(a1-4)Gal(b1-4)Glc
# Summary of the method: (§1)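 The Consortium for Functional Glycomics database supplied 3228 glycan arrays, of which those lacking an available protein sequence were dropped. The binding signal, a within-array Z-score, was averaged across arrays of the same protein sequence and across linkers. Negative scores can be read as non-binding.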
# [2] = biological target: Fuc(a1-2)Gal(b1-3)[Fuc(a1-4)]GlcNAc
# Summary of the method: as §1
# [3] = biological target: Fuc(a1-2)Gal(b1-4)[Fuc(a1-3)]GlcNAc
# Summary of the method: as §1
# [4] = biological target: Fuc(a1-2)Gal(b1-4)[Fuc(a1-3)]GlcNAc(b1-2)Man(a1-3)[Fuc(a1-2)Gal(b1-4)[Fuc(a1-3)]GlcNAc(b1-2)Man(a1-6)]Man(b1-4)GlcNAc(b1-4)[Fuc(a1-6)]GlcNAc
# Summary of the method: as §1
# [5] = biological target: Fuc(a1-2)Gal(b1-4)[Fuc(a1-3)]GlcNAc(b1-3)Gal(b1-4)[Fuc(a1-3)]GlcNAc
# Summary of the method: as §1
# [6] = biological target: Fuc(a1-2)Gal(b1-4)[Fuc(a1-3)]GlcNAc(b1-3)Gal(b1-4)[Fuc(a1-3)]GlcNAc(b1-3)Gal(b1-4)[Fuc(a1-3)]GlcNAc
# Summary of the method: as §1
# [7] = biological target: Fuc(a1-2)[Gal(a1-3)]Gal(b1-3)GlcNAc
# Summary of the method: as §1
# [8] = biological target: Fuc(a1-2)[Gal(a1-3)]Gal(b1-4)Glc
# Summary of the method: as §1
# [9] = biological target: Fuc(a1-2)[Gal(a1-3)]Gal(b1-4)GlcNAc
# Summary of the method: as §1
# [10] = biological target: Fuc(a1-2)[Gal(a1-3)]Gal(b1-4)GlcNAc(b1-2)Man(a1-3)[Fuc(a1-2)[Gal(a1-3)]Gal(b1-4)GlcNAc(b1-2)Man(a1-6)]Man(b1-4)GlcNAc(b1-4)GlcNAc
# Summary of the method: as §1
# [11] = biological target: Fuc(a1-2)[Gal(a1-3)]Gal(b1-4)[Fuc(a1-3)]GlcNAc
# Summary of the method: as §1
# [12] = biological target: Fuc(a1-2)[GalNAc(a1-3)]Gal(b1-3)GalNAc(b1-3)Gal(a1-4)Gal(b1-4)Glc
# Summary of the method: as §1
# [13] = biological target: Fuc(a1-2)[GalNAc(a1-3)]Gal(b1-4)GlcNAc(b1-2)Man
# Summary of the method: as §1
# [14] = biological target: Fuc(a1-2)[GalNAc(a1-3)]Gal(b1-4)GlcNAc(b1-3)Gal(b1-4)GlcNAc
# Summary of the method: as §1
# [15] = biological target: Fuc(a1-4)GlcNAc
# Summary of the method: as §1
# [16] = biological target: Fuc(b1-3)GlcNAc
# Summary of the method: as §1
# [17] = biological target: Gal(a1-3)Gal(b1-3)GlcNAc(b1-6)GalNAc
# Summary of the method: as §1
# [18] = biological target: Gal(a1-3)Gal(b1-4)Glc
# Summary of the method: as §1
# [19] = biological target: Gal(a1-3)Gal(b1-4)GlcNAc
# Summary of the method: as §1
# [20] = biological target: Gal(a1-3)Gal(b1-4)[Fuc(a1-3)]GlcNAc
# Summary of the method: as §1
# [21] = biological target: Gal(a1-4)Gal(b1-4)GlcNAc(b1-2)Man(a1-3)[Gal(a1-4)Gal(b1-4)GlcNAc(b1-2)Man(a1-6)]Man(b1-4)GlcNAc(b1-4)GlcNAc
# Summary of the method: as §1
# [22] = biological target: Gal(b1-3)[Neu5Ac(b2-6)]GalNAc
# Summary of the method: as §1
# [23] = biological target: Gal(b1-4)Gal
# Summary of the method: as §1
# [24] = biological target: Gal(b1-4)GlcNAc(b1-2)Man(a1-3)Man(b1-4)GlcNAc(b1-4)GlcNAc
# Summary of the method: as §1
# [25] = biological target: Gal(b1-4)GlcNAc(b1-3)Gal(b1-4)GlcNAc(b1-3)Gal(b1-4)GlcNAc(b1-3)Gal(b1-4)GlcNAc(b1-3)Gal(b1-4)GlcNAc(b1-2)Man(a1-3)[Gal(b1-4)GlcNAc(b1-3)Gal(b1-4)GlcNAc(b1-3)Gal(b1-4)GlcNAc(b1-3)Gal(b1-4)GlcNAc(b1-3)Gal(b1-4)GlcNAc(b1-2)Man(a1-6)]Man(b1-4)GlcNAc(b1-4)[Fuc(a1-6)]GlcNAc
# Summary of the method: as §1
# [26] = biological target: Gal(b1-4)GlcNAc(b1-3)[GlcNAc(b1-6)]Gal(b1-4)GlcNAc
# Summary of the method: as §1
# [27] = biological target: Gal(b1-4)GlcNAc(b1-6)GalNAc
# Summary of the method: as §1
# [28] = biological target: GalNAc(b1-3)Gal
# Summary of the method: as §1
# [29] = biological target: GalNAc(b1-6)GalNAc
# Summary of the method: as §1
# [30] = biological target: Glc(a1-6)Glc(a1-6)Glc
# Summary of the method: as §1
# [31] = biological target: GlcNAc(a1-4)Gal(b1-4)GalNAc
# Summary of the method: as §1
# [32] = biological target: GlcNAc(b1-3)Gal(b1-4)GlcNAc(b1-2)Man(a1-3)[GlcNAc(b1-3)Gal(b1-4)GlcNAc(b1-2)Man(a1-6)]Man(b1-4)GlcNAc(b1-4)GlcNAc
# Summary of the method: as §1
# [33] = biological target: GlcNAc(b1-4)Gal(b1-4)GlcNAc
# Summary of the method: as §1
# [34] = biological target: GlcNAc(b1-4)GlcNAc(b1-4)GlcNAc
# Summary of the method: as §1
# [35] = biological target: Kdn(a2-3)Gal(b1-4)GlcNAc
# Summary of the method: as §1
# [36] = biological target: Man(a1-3)[Man(a1-6)]Man(a1-6)[Man(a1-3)]Man
# Summary of the method: as §1
# [37] = biological target: Neu5Ac(a2-3)Gal(b1-3)GalNAc(b1-3)Gal(a1-4)Gal(b1-4)Glc
# Summary of the method: as §1
# [38] = biological target: Neu5Ac(a2-3)Gal(b1-3)GlcNAc6S
# Summary of the method: as §1
# [39] = biological target: Neu5Ac(a2-3)Gal(b1-3)[Neu5Ac(a2-6)]GalNAc
# Summary of the method: as §1
# [40] = biological target: Neu5Ac(a2-3)Gal(b1-4)GlcNAc(b1-2)Man(a1-3)[GlcNAc(b1-4)][Neu5Ac(a2-3)Gal(b1-4)GlcNAc(b1-2)Man(a1-6)]Man(b1-4)GlcNAc(b1-4)GlcNAc
# Summary of the method: as §1
# [41] = biological target: Neu5Ac(a2-3)Gal(b1-4)GlcNAc(b1-3)Gal(b1-4)GlcNAc
# Summary of the method: as §1
# [42] = biological target: Neu5Ac(a2-3)Gal(b1-4)GlcNAc(b1-6)[Gal(b1-3)]GalNAc
# Summary of the method: as §1
# [43] = biological target: Neu5Ac(a2-3)Gal(b1-4)GlcNAc(b1-6)[Neu5Ac(a2-3)Gal(b1-3)]GalNAc
# Summary of the method: as §1
# [44] = biological target: Neu5Ac(a2-3)[GalNAc(b1-4)]Gal(b1-4)Glc
# Summary of the method: as §1
# [45] = biological target: Neu5Ac(a2-3)[Neu5Ac(a2-6)]GalNAc
# Summary of the method: as §1
# [46] = biological target: Neu5Ac(a2-6)Gal(b1-4)GlcNAc(b1-2)[Neu5Ac(a2-6)Gal(b1-4)GlcNAc(b1-4)]Man(a1-3)[GlcNAc(b1-4)][Neu5Ac(a2-6)Gal(b1-4)GlcNAc(b1-4)Man(a1-6)]Man(b1-4)GlcNAc(b1-4)GlcNAc
# Summary of the method: as §1
# [47] = biological target: Neu5Ac(a2-6)Gal(b1-4)GlcNAc(b1-6)GalNAc
# Summary of the method: as §1
# [48] = biological target: Neu5Gc(a2-8)Neu5Ac(a2-3)Gal(b1-4)GlcNAc
# Summary of the method: as §1
binder,measurement,setting,value
B1,glycan array binding signal (z-score),[1],-0.183
same,glycan array binding signal (z-score),[2],5.25
same,glycan array binding signal (z-score),[3],3.55
same,glycan array binding signal (z-score),[4],0.621
same,glycan array binding signal (z-score),[5],3.58
same,glycan array binding signal (z-score),[6],5.21
same,glycan array binding signal (z-score),[7],4.43
same,glycan array binding signal (z-score),[8],3.43
same,glycan array binding signal (z-score),[9],3.83
same,glycan array binding signal (z-score),[10],3.78
same,glycan array binding signal (z-score),[11],5.59
same,glycan array binding signal (z-score),[12],-0.33
same,glycan array binding signal (z-score),[13],3.66
same,glycan array binding signal (z-score),[14],11.7
same,glycan array binding signal (z-score),[15],0.546
same,glycan array binding signal (z-score),[16],-0.329
same,glycan array binding signal (z-score),[17],-0.253
same,glycan array binding signal (z-score),[18],-0.284
same,glycan array binding signal (z-score),[19],-0.298
same,glycan array binding signal (z-score),[20],-0.21
same,glycan array binding signal (z-score),[21],-0.137
same,glycan array binding signal (z-score),[22],-0.298
same,glycan array binding signal (z-score),[23],-0.25
same,glycan array binding signal (z-score),[24],-0.227
same,glycan array binding signal (z-score),[25],-0.211
same,glycan array binding signal (z-score),[26],-0.329
same,glycan array binding signal (z-score),[27],-0.243
same,glycan array binding signal (z-score),[28],-0.24
same,glycan array binding signal (z-score),[29],-0.216
same,glycan array binding signal (z-score),[30],-0.299
same,glycan array binding signal (z-score),[31],-0.301
same,glycan array binding signal (z-score),[32],-0.212
same,glycan array binding signal (z-score),[33],-0.134
same,glycan array binding signal (z-score),[34],-0.336
same,glycan array binding signal (z-score),[35],-0.224
same,glycan array binding signal (z-score),[36],-0.093
same,glycan array binding signal (z-score),[37],-0.254
same,glycan array binding signal (z-score),[38],-0.277
same,glycan array binding signal (z-score),[39],-0.203
same,glycan array binding signal (z-score),[40],-0.251
same,glycan array binding signal (z-score),[41],-0.256
same,glycan array binding signal (z-score),[42],-0.144
same,glycan array binding signal (z-score),[43],-0.34
same,glycan array binding signal (z-score),[44],-0.324
same,glycan array binding signal (z-score),[45],-0.281
same,glycan array binding signal (z-score),[46],-0.267
same,glycan array binding signal (z-score),[47],-0.292
same,glycan array binding signal (z-score),[48],-0.285
